PGC1a acetyl inh – inhibitors of PGC1a acetylation signal, primary screen, cell-based, U2OS, AlphaScreen, inhibitor mode; AlphaScreen anti-acetyl-lysine; with virally co-expressed GCN5 acetyltransferase; inhibition, % at 15.6 µM; 0.17% of 350,000 active; AID 651687, 2012;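 active = every replicate shows inhibition of at least 40%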;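 also: 0% = neutral control wells and 100% = positive control wells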
RAD54 inh – inhibitors of human RAD54 branch migration, primary screen, biochemical, fluorescence, single point | 0.14% of 360,000 active | RAD54 Holliday junction branch migration, FAM/BHQ fluorescence | AID 602329, 2012 | inhibition, % at 10.4 µM;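 active = mean normalized replicate activity at least 40 and at least half of replicates scoring 40 or more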;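 also: 0% = median of neutral control wells and 100% = median of positive control wells; inhibitors cause a drop in the FAM fluorescence signal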
INS-1E GSIS act – GLuc luminescence reporter in INS-1E cells, primary screen for activators of glucose-dependent secretion of insulin; INS-1E GLuc reporter insulin secretion, 2-3 h; activation, % at 16.6 µM; 0.61% of 370,000 active;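 active = lowest replicate activation of at least 40%, so every replicate reaches that level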;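 also: 0% = median of neutral control wells and 100% = median of IBMX positive control wells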
ERAP1 HTS inh – human ERAP1 aminopeptidase inhibitors, primary screen, biochemical, single point, plate reader; recombinant ERAP1, Leu-AMC fluorescence, 60 min; inhibition, % at 10.7 µM; 0.15% of 340,000 active;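 active = mean replicate inhibition of at least 30%, or all replicates individually reaching that 30% level; inactive = mean below 30% and not every replicate reaching it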;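 also: 0% = neutral control wells and 100% = L-leucinethiol positive control wells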
RAD52 inh – RAD52 DNA annealing inhibitors, primary screen, biochemical, FRET, single point, set 2; DNA repair protein RAD52 homolog (Homo sapiens), P43351; recombinant RAD52 DNA annealing, FRET fluorescence; inhibition, % at 18.7 µM; 0.46% of 360,000 active; AID 651710, 2012;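 active = every replicate showing at least 50% inhibition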
Target sequence (P43351 whole entry, looked up): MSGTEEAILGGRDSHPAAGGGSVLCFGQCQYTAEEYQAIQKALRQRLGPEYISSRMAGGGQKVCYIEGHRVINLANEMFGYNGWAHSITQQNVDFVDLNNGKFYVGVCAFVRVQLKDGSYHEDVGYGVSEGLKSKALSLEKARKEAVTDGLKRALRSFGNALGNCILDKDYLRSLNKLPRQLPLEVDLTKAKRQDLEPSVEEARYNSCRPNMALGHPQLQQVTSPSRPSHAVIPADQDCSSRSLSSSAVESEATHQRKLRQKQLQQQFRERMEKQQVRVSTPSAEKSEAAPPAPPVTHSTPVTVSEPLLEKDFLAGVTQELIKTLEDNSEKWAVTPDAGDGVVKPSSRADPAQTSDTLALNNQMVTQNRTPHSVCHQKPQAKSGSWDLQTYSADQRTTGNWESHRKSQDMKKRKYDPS
MLL AF4-AF9 inh – inhibitors of AF4 peptide binding to AF9, primary screen, biochemical, AlphaScreen, biotin-AF4 peptide, FLAG-AF9, single point | inhibition, % at 10 µM | 0.47% of 350,000 active | AID 651704, 2012;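 active = every replicate reaching a set inhibition limit, whatever the replicate mean, cut at about 25% in these data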;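 also: 0% = plate neutral control median and 100% = total signal loss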
Numbers without * were called inactive; ! = a repeat was not active. Sampled rows, rich in hits. Any-hit rate of the full collection: about 1.4%.

Screening O=C1N/C(=N\N=C\c2cccs2)SC1Cc1cccc(Cl)c1 (stereo not drawn) returned INS-1E GSIS act 86*.
Screening CN(CCNC(=O)c1cc2c(=O)n(C)c3ccccc3c2n1C)Cc1ccccc1 returned PGC1a acetyl inh -14, RAD54 inh 52*, INS-1E GSIS act -2, ERAP1 HTS inh -3, RAD52 inh 15 and MLL AF4-AF9 inh -1.
`Cc1c(NC(=O)/C(C#N)=C/c2c(Oc3ccccc3)nc3ccccn3c2=O)c(=O)n(-c2ccccc2)n1C` gave INS-1E GSIS act 45*.
`COc1ccc(OC)c(-c2nnc3n2N=C(c2ccc(OC)c(OC4CCCC4)c2)CS3)c1` gave RAD54 inh 1, ERAP1 HTS inh 1, RAD52 inh -16 and MLL AF4-AF9 inh 9.
Cc1ccc(S(=O)(=O)N2[C@@H]3CNC[C@H]2C3c2ccc(/C=C/c3ccccc3)cc2)cc1 (stereo partly drawn) was read as PGC1a acetyl inh -8, INS-1E GSIS act -8, ERAP1 HTS inh 0, RAD52 inh 53*! and MLL AF4-AF9 inh -2.
Screening COc1ccc(S(=O)(=O)N[C@@H]2C=C[C@H](CC(=O)N3CCC(Cc4ccccc4)CC3)O[C@@H]2CO)cc1 returned PGC1a acetyl inh -3, RAD54 inh 6, INS-1E GSIS act -39, ERAP1 HTS inh 3, RAD52 inh -7 and MLL AF4-AF9 inh 0.
Screening C[C@@H]1CCCCO[C@@H](CN(C)S(=O)(=O)c2ccc(Cl)cc2)[C@H](C)CN([C@@H](C)CO)C(=O)c2cc(NS(=O)(=O)c3ccccc3)ccc2O1 returned PGC1a acetyl inh -6, INS-1E GSIS act -8, ERAP1 HTS inh 0, RAD52 inh 2 and MLL AF4-AF9 inh 1.
Screening COc1cc(C2CC(=O)Oc3c(C(CCN4CCCC(C)C4)c4ccc(N(C)C)cc4)c(OC)cc(OC)c32)cc(OC)c1OC (stereo not drawn) returned PGC1a acetyl inh 3, RAD54 inh -2, INS-1E GSIS act -30, ERAP1 HTS inh -3, RAD52 inh 5 and MLL AF4-AF9 inh 39*.
`CN1C(=O)c2cc(NC(=O)c3cnccn3)ccc2OC[C@@H]2O[C@H](CC(=O)NCC3CC3)CC[C@@H]21` gave PGC1a acetyl inh -3, INS-1E GSIS act 2, ERAP1 HTS inh 0, RAD52 inh 1 and MLL AF4-AF9 inh -4.
For O=C(O)CCN1c2ccccc2Sc2ccccc21 the results were RAD54 inh -4, INS-1E GSIS act 69*, ERAP1 HTS inh -3, RAD52 inh -7 and MLL AF4-AF9 inh 0.
`Cc1cc(/C=N/n2cnnc2)c(C)n1-c1ccc(Cl)cc1` gave INS-1E GSIS act -2.
`O=[N+]([O-])c1c(Nc2cccc(O)c2)cc(Cl)c2nonc12` gave RAD54 inh 16, INS-1E GSIS act 97*, ERAP1 HTS inh 17, RAD52 inh 2 and MLL AF4-AF9 inh 5.
Cc1ccc(S(=O)(=O)Nc2ccc3c(c2)C(=O)N([C@@H](C)CO)C[C@@H](C)[C@H](CN(C)S(=O)(=O)c2ccc(F)cc2)OCCCC[C@H](C)O3)cc1 was read as PGC1a acetyl inh -15, RAD54 inh 3, INS-1E GSIS act 0, ERAP1 HTS inh -1, RAD52 inh 0 and MLL AF4-AF9 inh -5.
`Cc1ccc(S(=O)(=O)N(CC2CO2)c2ccccc2[N+](=O)[O-])cc1` (stereo not drawn) gave PGC1a acetyl inh 79*, INS-1E GSIS act -3, ERAP1 HTS inh 3, RAD52 inh -4 and MLL AF4-AF9 inh -2.
Screening COc1cc(CN2CCc3ccccc3C2)cc([N+](=O)[O-])c1O returned PGC1a acetyl inh -6, RAD54 inh 5, INS-1E GSIS act 11, ERAP1 HTS inh -1, RAD52 inh 1 and MLL AF4-AF9 inh 2.
Screening Cc1noc(C)c1S(=O)(=O)N(C)C[C@@H]1Oc2c(NC(=O)C3CCOCC3)cccc2C(=O)N([C@@H](C)CO)C[C@@H]1C returned PGC1a acetyl inh -1 and INS-1E GSIS act 16.
`O=C1CN(S(=O)(=O)c2ccccc2)C[C@@H]2[C@H](c3ccc(C#Cc4ccccc4)cc3)[C@H](CO)N12` gave PGC1a acetyl inh -8, INS-1E GSIS act 0, ERAP1 HTS inh -1, RAD52 inh -15 and MLL AF4-AF9 inh -2.
`C[C@@H]1CCCCO[C@@H](CN(C)CC2CCCCC2)[C@H](C)CN([C@@H](C)CO)C(=O)c2cc(N(C)C)ccc2O1` gave PGC1a acetyl inh -5, RAD54 inh 14, INS-1E GSIS act 4, ERAP1 HTS inh 5, RAD52 inh -4 and MLL AF4-AF9 inh 37*.
`COc1cccc(C(=O)Nc2ccc3c(c2)OC[C@H](C)NC[C@@H](C)[C@@H](OC)CN(C)C3=O)c1` gave PGC1a acetyl inh -9, RAD54 inh 2, INS-1E GSIS act -8, ERAP1 HTS inh 0, RAD52 inh -6 and MLL AF4-AF9 inh -2.
CN(c1ncnc(N)c1[N+](=O)[O-])C1CCCCC1 was read as RAD54 inh 0, INS-1E GSIS act 41*, ERAP1 HTS inh 0, RAD52 inh -10 and MLL AF4-AF9 inh -1.
CCOC(=O)Cc1csc(NC(=O)c2ccc(OC)c(OC)c2)n1 was read as PGC1a acetyl inh -8, RAD54 inh 6 and INS-1E GSIS act 55*.
`CSc1ccc(/C=N/N(C)S(=O)(=O)c2ccc(C)cc2)cc1` gave RAD54 inh 14, INS-1E GSIS act 121*, ERAP1 HTS inh -3, RAD52 inh -1 and MLL AF4-AF9 inh 2.
`COc1ccc(Nc2n[nH]c(N)c2C(N)=O)cc1` gave PGC1a acetyl inh -1, INS-1E GSIS act 9, RAD52 inh -4 and MLL AF4-AF9 inh 29*.
`C[C@@H]1CN([C@@H](C)CO)S(=O)(=O)c2ccc(-c3ccncc3)cc2O[C@@H]1CN(C)C(=O)Nc1ccc(C(F)(F)F)cc1` gave PGC1a acetyl inh 16, RAD54 inh -2, INS-1E GSIS act -6, ERAP1 HTS inh 1, RAD52 inh 9 and MLL AF4-AF9 inh -1.
O=C(C1=CC=CN2CCS(=O)(=O)N=C12)N1CCN(c2cccc(Cl)c2)CC1 was read as PGC1a acetyl inh 2, RAD54 inh 0, INS-1E GSIS act 20, ERAP1 HTS inh -3, RAD52 inh 0 and MLL AF4-AF9 inh 4.
`COc1cccc(C(=O)COC(=O)C2CC3CCCC(C2)C3=O)c1` (stereo not drawn) gave RAD54 inh 2, INS-1E GSIS act 10, ERAP1 HTS inh -6, RAD52 inh -9 and MLL AF4-AF9 inh -17.
COc1ccc(/C=N/NC(=O)c2ccc(NC(=O)c3cccc([N+](=O)[O-])c3)cc2)c(C(=O)O)c1OC was read as RAD54 inh 12, INS-1E GSIS act -9, ERAP1 HTS inh -4, RAD52 inh 8 and MLL AF4-AF9 inh 1.
CCC(C)(C)c1ccc(OCCCC[n+]2ccccc2)c(C(C)(C)CC)c1 was read as INS-1E GSIS act -22, ERAP1 HTS inh 24, RAD52 inh 39 and MLL AF4-AF9 inh 30*.
